PubChem BioAssay (NCATS)
Values joined by “and” are separate entries in the source; they are usually repeats but may differ in a detail not shown here. Equal values may be shown once. Values without a mark were called inactive. Active and inactive are the calls of the source. The rule behind the calls is not given here.

Target: Nuclear receptor subfamily 1 group I member 2 (Rattus norvegicus) (UniProt Q9R1A7)
Assay: qHTS assay for small molecule activators of the rat pregnane X receptor (rPXR) signaling pathway (AID 651751)
Details: rPXR reporter cells, luciferase (One-Glo), 24 h
Note: 0% is about no effect.

Sequence of Nuclear receptor subfamily 1 group I member 2 (Rattus norvegicus) (Q9R1A7 whole entry, looked up): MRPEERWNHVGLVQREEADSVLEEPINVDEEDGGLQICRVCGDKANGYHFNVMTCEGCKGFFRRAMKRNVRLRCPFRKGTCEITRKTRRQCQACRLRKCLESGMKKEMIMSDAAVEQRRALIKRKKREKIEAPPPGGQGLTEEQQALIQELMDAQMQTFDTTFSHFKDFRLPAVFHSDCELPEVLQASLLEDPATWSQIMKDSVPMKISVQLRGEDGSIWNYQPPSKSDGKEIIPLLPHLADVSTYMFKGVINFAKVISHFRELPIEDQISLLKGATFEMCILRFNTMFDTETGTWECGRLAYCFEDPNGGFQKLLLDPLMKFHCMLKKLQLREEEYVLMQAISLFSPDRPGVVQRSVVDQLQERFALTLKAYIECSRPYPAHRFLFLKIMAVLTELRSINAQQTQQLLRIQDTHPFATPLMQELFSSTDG

Compound | max response
Oc1ccc(O)cc1 | -4.09%
O=C1OC(c2ccc(O)cc2)(c2ccc(O)cc2)c2ccccc21 | 7.44% and -0.397%
COc1cccc2c1C(=O)c1c(O)c3c(c(O)c1C2=O)C[C@@](O)(C(=O)CO)C[C@@H]3O[C@H]1C[C@H](N)[C@H](O)[C@H](C)O1 | 0.888% and 0.44%
C=CCc1ccc(O)c(OC)c1 | -0.084% and 3.11%

System: not listed separately
Assay: qHTS assay for small molecule activators of the human pregnane X receptor (PXR) signaling pathway (AID 720659)
Details: DPX-2 HepG2 CYP3A4-luciferase, 24 h; series mostly up to 92.3 µM; activation: at the top concentration

Compound | outcome | activation
Oc1c(Cl)cc(Cl)cc1Sc1cc(Cl)cc(Cl)c1O | inactive | –
Oc1ccc(O)cc1 | – | -0.618%
COc1cccc2c1C(=O)c1c(O)c3c(c(O)c1C2=O)C[C@@](O)(C(=O)CO)C[C@@H]3O[C@H]1C[C@H](N)[C@H](O)[C@H](C)O1 | inactive | –
C=CCc1ccc(O)c(OC)c1 | inactive | –
